Targets with a hit are over-represented here; the source holds about 7,900 in all. About 0.6% of all pairs of compound and target were hits. Unmarked numbers belong to inactive results.
These targets were tested with c1cc(OCCN2CCCCC2)cc(-c2n[nH]c3ccc(-c4nnc[nH]4)cc23)c1 (assay: log2 fold change, soluble protein after heating vs DMSO (PISA); higher = thermal stabilisation; K562 cells, 10 uM, 30 min; active = over 0.2 and 3.5 SD of the protein, either way, in both replicates (recomputed)).
How it was run: (§1)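 K562 cells at 2×10^6 cells/mL were treated for 30 min with 10 μM compound, and aliquots were heated for 3 min over 48°C-58°C before pooling. Extraction used PBS with 0.5% NP-40 at 4°C, and soluble protein was the supernatant after 21,000xg for 90 min, measured by TMTpro 16plex LC-MS/MS with channel sums equalised. Thermal stability values, relative to control samples and from duplicates, are log2 fold changes.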

Sequence of UniProt Q969S0 (Q969S0 whole entry, looked up): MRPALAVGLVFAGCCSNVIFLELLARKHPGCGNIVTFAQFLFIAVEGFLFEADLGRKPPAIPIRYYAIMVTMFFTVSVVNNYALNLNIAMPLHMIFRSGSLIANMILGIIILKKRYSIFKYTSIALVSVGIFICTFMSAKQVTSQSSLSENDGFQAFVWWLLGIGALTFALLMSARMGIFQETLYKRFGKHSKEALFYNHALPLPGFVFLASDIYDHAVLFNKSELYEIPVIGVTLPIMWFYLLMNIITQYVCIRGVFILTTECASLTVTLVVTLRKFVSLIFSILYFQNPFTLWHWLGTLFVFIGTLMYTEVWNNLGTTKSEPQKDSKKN
Sequence of UniProt Q9H4I9 (Q9H4I9 whole entry, looked up): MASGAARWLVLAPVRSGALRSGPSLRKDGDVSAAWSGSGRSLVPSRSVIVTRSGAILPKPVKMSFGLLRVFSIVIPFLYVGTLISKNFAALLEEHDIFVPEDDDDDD
Sequence of UniProt P51532 (P51532 whole entry, looked up): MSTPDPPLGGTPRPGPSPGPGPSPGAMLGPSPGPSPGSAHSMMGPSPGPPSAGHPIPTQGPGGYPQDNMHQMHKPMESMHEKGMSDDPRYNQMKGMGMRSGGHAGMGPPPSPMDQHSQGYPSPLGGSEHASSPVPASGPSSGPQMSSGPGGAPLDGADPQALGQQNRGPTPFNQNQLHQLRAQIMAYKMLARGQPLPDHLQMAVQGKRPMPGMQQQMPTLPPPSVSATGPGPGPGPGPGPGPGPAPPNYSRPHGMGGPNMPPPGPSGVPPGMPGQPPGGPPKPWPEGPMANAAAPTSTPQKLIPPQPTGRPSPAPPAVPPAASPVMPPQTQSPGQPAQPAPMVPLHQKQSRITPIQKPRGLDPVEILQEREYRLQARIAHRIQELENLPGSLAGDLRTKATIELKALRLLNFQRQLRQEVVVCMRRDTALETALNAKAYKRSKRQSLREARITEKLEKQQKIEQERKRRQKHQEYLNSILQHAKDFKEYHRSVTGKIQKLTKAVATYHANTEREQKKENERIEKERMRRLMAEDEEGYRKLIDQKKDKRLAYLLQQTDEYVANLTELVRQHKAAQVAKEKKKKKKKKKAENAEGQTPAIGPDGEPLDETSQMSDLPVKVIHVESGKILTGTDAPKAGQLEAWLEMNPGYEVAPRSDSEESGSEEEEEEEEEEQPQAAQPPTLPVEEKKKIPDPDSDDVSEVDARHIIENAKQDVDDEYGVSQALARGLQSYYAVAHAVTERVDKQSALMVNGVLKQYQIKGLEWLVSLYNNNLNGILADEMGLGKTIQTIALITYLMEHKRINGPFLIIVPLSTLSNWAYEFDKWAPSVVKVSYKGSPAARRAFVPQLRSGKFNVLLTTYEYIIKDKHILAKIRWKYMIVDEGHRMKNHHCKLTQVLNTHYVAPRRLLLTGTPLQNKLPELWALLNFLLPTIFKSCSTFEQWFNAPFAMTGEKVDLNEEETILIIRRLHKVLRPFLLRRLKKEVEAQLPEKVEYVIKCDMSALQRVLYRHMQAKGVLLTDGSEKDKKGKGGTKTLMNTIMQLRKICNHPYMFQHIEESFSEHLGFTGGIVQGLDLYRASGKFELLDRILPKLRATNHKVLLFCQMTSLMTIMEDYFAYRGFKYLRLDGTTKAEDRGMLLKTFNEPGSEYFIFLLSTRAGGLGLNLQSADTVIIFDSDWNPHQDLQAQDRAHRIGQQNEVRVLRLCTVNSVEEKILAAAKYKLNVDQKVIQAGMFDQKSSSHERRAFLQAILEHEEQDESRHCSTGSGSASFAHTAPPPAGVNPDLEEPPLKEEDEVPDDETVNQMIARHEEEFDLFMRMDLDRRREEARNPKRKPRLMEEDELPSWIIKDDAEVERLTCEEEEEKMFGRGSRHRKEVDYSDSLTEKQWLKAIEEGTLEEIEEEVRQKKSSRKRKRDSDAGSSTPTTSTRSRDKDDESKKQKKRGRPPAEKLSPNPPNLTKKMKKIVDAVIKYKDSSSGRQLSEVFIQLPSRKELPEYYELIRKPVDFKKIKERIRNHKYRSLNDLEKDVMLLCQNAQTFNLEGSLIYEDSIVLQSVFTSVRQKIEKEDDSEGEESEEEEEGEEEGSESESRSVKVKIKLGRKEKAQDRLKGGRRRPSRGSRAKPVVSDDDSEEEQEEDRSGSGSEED
Sequence of UniProt Q9UHB9 (Q9UHB9 whole entry, looked up): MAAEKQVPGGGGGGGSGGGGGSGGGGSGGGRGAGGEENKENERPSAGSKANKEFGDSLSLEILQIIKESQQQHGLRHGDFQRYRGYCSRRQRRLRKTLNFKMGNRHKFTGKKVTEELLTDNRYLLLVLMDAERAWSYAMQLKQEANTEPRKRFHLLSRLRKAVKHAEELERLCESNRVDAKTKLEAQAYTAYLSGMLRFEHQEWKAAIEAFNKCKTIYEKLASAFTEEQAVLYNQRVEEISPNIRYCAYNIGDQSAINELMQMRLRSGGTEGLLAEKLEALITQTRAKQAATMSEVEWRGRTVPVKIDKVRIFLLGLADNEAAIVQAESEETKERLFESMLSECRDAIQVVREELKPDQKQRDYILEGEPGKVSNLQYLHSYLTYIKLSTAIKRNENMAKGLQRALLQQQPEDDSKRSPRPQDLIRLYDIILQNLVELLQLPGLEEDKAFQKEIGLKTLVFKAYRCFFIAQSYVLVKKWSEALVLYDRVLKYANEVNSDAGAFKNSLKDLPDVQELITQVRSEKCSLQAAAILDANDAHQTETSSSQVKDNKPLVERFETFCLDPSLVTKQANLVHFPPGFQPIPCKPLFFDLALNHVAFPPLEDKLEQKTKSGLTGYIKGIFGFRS
Sequence of UniProt Q8N1S5 (Q8N1S5 whole entry, looked up): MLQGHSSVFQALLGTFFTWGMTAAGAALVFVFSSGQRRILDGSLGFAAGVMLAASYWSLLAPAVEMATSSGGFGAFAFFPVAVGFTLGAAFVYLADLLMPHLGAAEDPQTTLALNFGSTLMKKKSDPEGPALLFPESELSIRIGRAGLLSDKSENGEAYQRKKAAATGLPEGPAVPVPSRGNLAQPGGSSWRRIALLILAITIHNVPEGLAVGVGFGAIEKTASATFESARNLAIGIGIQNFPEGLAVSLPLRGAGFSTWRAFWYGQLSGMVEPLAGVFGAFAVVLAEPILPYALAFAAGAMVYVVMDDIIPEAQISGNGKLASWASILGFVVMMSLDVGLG
Sequence of UniProt Q16629 (Q16629 whole entry, looked up): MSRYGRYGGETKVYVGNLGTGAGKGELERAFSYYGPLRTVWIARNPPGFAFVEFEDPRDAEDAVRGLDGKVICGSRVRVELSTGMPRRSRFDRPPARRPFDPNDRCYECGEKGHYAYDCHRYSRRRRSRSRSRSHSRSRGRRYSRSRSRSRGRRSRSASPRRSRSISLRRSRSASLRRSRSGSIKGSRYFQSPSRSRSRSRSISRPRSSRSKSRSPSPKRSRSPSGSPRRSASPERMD
Sequence of UniProt Q02447 (Q02447 whole entry, looked up): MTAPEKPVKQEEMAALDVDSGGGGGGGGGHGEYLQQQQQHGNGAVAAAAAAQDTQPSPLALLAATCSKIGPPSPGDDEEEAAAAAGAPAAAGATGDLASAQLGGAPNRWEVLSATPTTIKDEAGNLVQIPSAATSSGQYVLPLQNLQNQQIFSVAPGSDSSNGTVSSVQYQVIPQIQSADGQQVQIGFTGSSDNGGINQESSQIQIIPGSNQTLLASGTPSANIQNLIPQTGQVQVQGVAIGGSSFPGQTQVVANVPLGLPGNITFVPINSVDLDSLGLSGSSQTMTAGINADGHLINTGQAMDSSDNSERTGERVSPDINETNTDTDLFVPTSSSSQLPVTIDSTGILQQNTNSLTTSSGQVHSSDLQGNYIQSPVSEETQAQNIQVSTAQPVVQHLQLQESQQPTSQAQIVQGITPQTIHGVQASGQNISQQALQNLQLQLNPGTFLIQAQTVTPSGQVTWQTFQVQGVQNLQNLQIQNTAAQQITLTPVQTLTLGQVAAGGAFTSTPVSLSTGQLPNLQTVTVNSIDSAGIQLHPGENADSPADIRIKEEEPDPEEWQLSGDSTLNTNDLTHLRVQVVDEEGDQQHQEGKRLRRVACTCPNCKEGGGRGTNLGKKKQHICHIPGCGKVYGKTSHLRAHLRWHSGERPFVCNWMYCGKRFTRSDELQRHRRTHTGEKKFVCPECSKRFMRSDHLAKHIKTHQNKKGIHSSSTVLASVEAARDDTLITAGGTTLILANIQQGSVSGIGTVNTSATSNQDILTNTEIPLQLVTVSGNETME
Sequence of UniProt Q658P3 (Q658P3 whole entry, looked up): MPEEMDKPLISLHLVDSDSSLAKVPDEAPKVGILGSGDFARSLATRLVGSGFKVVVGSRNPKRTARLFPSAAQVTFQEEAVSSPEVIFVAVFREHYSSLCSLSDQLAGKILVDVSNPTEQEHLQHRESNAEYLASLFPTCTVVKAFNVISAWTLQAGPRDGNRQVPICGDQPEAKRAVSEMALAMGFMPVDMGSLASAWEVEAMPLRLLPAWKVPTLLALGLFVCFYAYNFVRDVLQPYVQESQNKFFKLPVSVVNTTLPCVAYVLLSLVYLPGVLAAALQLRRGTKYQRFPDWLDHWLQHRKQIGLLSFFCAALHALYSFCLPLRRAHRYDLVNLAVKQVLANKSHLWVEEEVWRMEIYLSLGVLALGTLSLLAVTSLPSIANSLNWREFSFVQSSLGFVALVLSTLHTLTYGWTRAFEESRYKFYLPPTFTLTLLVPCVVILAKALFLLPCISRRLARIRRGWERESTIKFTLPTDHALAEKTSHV
Sequence of UniProt O75494 (O75494 whole entry, looked up): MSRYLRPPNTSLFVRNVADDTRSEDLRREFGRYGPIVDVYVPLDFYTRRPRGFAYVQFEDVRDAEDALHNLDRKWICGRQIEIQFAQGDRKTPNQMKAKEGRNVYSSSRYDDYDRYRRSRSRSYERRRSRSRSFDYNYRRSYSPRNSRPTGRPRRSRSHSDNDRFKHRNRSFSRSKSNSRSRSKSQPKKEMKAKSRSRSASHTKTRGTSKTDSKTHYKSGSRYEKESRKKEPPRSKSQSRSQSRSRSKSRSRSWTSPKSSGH

Point of comparison: SLC9A6 isoform 2 (UniProt Q92581), log2 fold change -0.073. Against it:
- TCERG1 (UniProt O14776) — within 0.2 log units, 0
- SPCS2 (UniProt Q15005) — higher, 0.23
- SP3 (UniProt Q02447) — within 0.2 log units, 0.04
- SRSF6 (UniProt Q13247) — lower, -0.299
- SPTBN1 (UniProt Q01082) — within 0.2 log units, -0.007
- SNX15 (UniProt Q9NRS6) — the same, -0.073
- SLC29A3 (UniProt Q9BZD2) — within 0.2 log units, -0.033
- SRSF11 (UniProt Q05519) — within 0.2 log units, -0.038
- SLC35B4 (UniProt Q969S0) — within 0.2 log units, -0.06
- SLC27A2 (UniProt O14975) — within 0.2 log units, -0.035
- SPPL2B (UniProt Q8TCT7) — within 0.2 log units, -0.025
- SMPD4 isoform 4 (UniProt Q9NXE4) — higher, 0.268
- TGFBI (UniProt Q15582) — higher, 0.202
- TACC2 (UniProt O95359) — the same, -0.073
- STXBP5 (UniProt Q5T5C0) — within 0.2 log units, -0.003
- STOM (UniProt P27105) — within 0.2 log units, -0.091
- SRSF7 (UniProt Q16629) — lower, -0.33
- SYNE2 isoform 2 (UniProt Q8WXH0) — within 0.2 log units, 0.03
- SLC38A9 (UniProt Q8NBW4) — within 0.2 log units, -0.043
- TBRG4 (UniProt Q969Z0) — within 0.2 log units, -0.086
- SMARCA4 (UniProt P51532) — within 0.2 log units, -0.115
- TFR2 (UniProt Q9UP52) — within 0.2 log units, -0.067
- TECR (UniProt Q9NZ01) — within 0.2 log units, -0.056
- SRSF10 (UniProt O75494) — within 0.2 log units, -0.152
- TBC1D5 isoform 2 (UniProt Q92609) — within 0.2 log units, -0.094
- SRP68 (UniProt Q9UHB9) — within 0.2 log units, -0.062
- SYMPK (UniProt Q92797) — within 0.2 log units, -0.037
- STEAP3 isoform 2 (UniProt Q658P3) — within 0.2 log units, -0.082
- SLC25A4 (UniProt P12235) — within 0.2 log units, -0.002
- SLC39A11 (UniProt Q8N1S5) — within 0.2 log units, -0.122
- TMBIM6 isoform 2 (UniProt P55061) — within 0.2 log units, -0.067
- SMDT1 (UniProt Q9H4I9) — within 0.2 log units, -0.001
- SLC35A1 (UniProt P78382) — within 0.2 log units, -0.106
- TIPRL (UniProt O75663) — within 0.2 log units, -0.012

The targets below were run with c1cn2cc(-c3ccc4cn[nH]c4c3)nc(Nc3ccc(N4CCOCC4)cc3)c2n1 [entospletinib] in the same assay as above.
How it was run: as §1

Point of comparison: SP3 (UniProt Q02447), log2 fold change -0.071. Against it:
- TCERG1 (UniProt O14776) — within 0.2 log units, -0.043
- SPCS2 (UniProt Q15005) — within 0.2 log units, -0.145
- SRSF6 (UniProt Q13247) — higher, 0.29
- SPTBN1 (UniProt Q01082) — within 0.2 log units, 0.024
- SNX15 (UniProt Q9NRS6) — within 0.2 log units, 0.124
- SLC29A3 (UniProt Q9BZD2) — within 0.2 log units, 0.023
- SRSF11 (UniProt Q05519) — within 0.2 log units, 0
- SLC35B4 (UniProt Q969S0) — within 0.2 log units, 0.033
- SLC27A2 (UniProt O14975) — within 0.2 log units, 0.063
- SPPL2B (UniProt Q8TCT7) — within 0.2 log units, -0.056
- SMPD4 isoform 4 (UniProt Q9NXE4) — higher, 0.143
- SLC9A6 isoform 2 (UniProt Q92581) — within 0.2 log units, -0.004
- TGFBI (UniProt Q15582) — within 0.2 log units, 0.063
- TACC2 (UniProt O95359) — within 0.2 log units, -0.009
- STXBP5 (UniProt Q5T5C0) — within 0.2 log units, 0.01
- STOM (UniProt P27105) — within 0.2 log units, 0.048
- SRSF7 (UniProt Q16629) — higher, 0.197
- SYNE2 isoform 2 (UniProt Q8WXH0) — within 0.2 log units, -0.069
- SLC38A9 (UniProt Q8NBW4) — within 0.2 log units, 0.019
- TBRG4 (UniProt Q969Z0) — within 0.2 log units, -0.027
- SMARCA4 (UniProt P51532) — within 0.2 log units, 0.097
- TFR2 (UniProt Q9UP52) — within 0.2 log units, 0.052
- TECR (UniProt Q9NZ01) — within 0.2 log units, -0.018
- SRSF10 (UniProt O75494) — higher, 0.235
- TBC1D5 isoform 2 (UniProt Q92609) — within 0.2 log units, -0.02
- SRP68 (UniProt Q9UHB9) — within 0.2 log units, 0.091
- SYMPK (UniProt Q92797) — within 0.2 log units, -0.015
- STEAP3 isoform 2 (UniProt Q658P3) — within 0.2 log units, -0.038
- SLC25A4 (UniProt P12235) — within 0.2 log units, -0.009
- TMBIM6 isoform 2 (UniProt P55061) — within 0.2 log units, -0.038
- SMDT1 (UniProt Q9H4I9) — within 0.2 log units, 0.01
- SLC35A1 (UniProt P78382) — within 0.2 log units, -0.142
- TIPRL (UniProt O75663) — within 0.2 log units, 0.018

SLC39A11 (UniProt Q8N1S5) was tested, and the log2 fold change was -0.458 (active).

Reference: the supplement of paper PMC10849652
